# Results from PubChem BioAssay (NCATS).
# Values joined by “and” are separate entries in the source; they are usually repeats but may differ in a detail not shown here. Identical values can stand only once. Results filed as inconclusive are left out. Entries that show only a call come without a potency. Active and inactive are the calls of the source. Unless noted, the call rests on the fitted dose curve; in most records, active means well fitted curve in the direction sought with a large enough effect; inconclusive means small, poorly fitted or top-dose-only effect, or another doubt; inactive means no such curve, though single readings can be large; an effect the other way counts as inactive or inconclusive.
# Columns and labels:
# [1] = qHTS Assay for Lipid Storage Modulators (AID 1519; calls by dose curve); details: Drosophila S3 cells, BODIPY lipid droplet/cell ratio, laser cytometry, cells loaded with oleic acid; for activity change, negative = inhibition: at 57.5 µM (top of the series)
# How it was run: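 Cells seeded at 5,000 per well were treated with compounds over a concentration series and loaded with oleic acid (400 uM, as added). Lipid droplet fluorescence (488 nm excitation, 500-530 nm channel) was read by laser-scanning cytometry and normalized to 20 uM Triacsin C.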
# [2] = target: DNA dC->dU-editing enzyme APOBEC-3G (Homo sapiens) (UniProt Q9HC16); experiment: qHTS for inhibitors of Vif-A3G interactions: Validation (AID 588379); details: Vif-A3G protein interaction assay; series mostly up to 46.1 µM
# Chain of DNA dC->dU-editing enzyme APOBEC-3G (Homo sapiens) (Q9HC16 whole entry, looked up): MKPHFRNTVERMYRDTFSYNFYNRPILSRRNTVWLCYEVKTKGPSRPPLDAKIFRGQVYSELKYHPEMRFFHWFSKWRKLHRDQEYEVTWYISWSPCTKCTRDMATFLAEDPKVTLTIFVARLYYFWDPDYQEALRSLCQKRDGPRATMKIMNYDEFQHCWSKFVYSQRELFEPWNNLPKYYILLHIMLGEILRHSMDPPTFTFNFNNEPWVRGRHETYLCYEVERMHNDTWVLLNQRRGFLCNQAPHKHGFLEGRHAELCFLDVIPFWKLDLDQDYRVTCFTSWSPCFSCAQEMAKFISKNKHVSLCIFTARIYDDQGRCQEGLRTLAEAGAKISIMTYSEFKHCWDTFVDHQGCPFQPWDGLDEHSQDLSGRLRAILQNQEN
# How it was run: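 Yellow fluorescence (Ex 488, Em 500-530) of Vif-coexpressing HeLa A3G-eYFP cells, scanned by Acumen cytometer, reports blocked A3G degradation. Cells plated at 700/well overnight at 37 deg C before compound addition, then a further overnight compound incubation at 37 deg C.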
# [3] = tested on: Zika virus NS2B-NS3 protease; experiment: Primary screen GU AMC qHTS for Zika virus inhibitors (AID 1347154); details: Zika NS2B-NS3 unlinked protease, AMC fluorogenic substrate; series mostly up to 54.1 µM; further: nearly all actives have a fitted effect of over 70% in size
# How it was run: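 Unlinked Zika NS2B hydrophilic domain–NS3 protease complex at 25 nM in 10 mM Tris-HCl pH 8.0, 0.01% Tween 20, with an AMC peptide substrate. Fluorescence change (340/450 nm) over 15 min at room temperature, normalized to controls, fitted to 4-parameter Hill.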
# [4] = Primary qHTS for small molecule stabilizers of the endoplasmic reticulum resident proteome: Secreted ER Calcium Modulated Protein (SERCaMP) assay (AID 1508630); details: SH-SY5Y GLuc-SERCaMP (Gaussia luciferase released on ER calcium loss) secretion, thapsigargin, luminescence; series mostly up to 38.4 µM
# How it was run: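 The SH-SY5Y reporter protocol was run at 3 concentrations up to 38.3 uM (primary) or 11 concentrations (follow-up): 16 h compound, 100 nM thapsigargin for 4 h, then extracellular luciferase luminescence.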
# [5] = target: Glucocorticoid receptor (Homo sapiens) (UniProt P04150); experiment: GR-GFP Redistribution (AID 450;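 active means compounds whose dose series gives a full or clear partial fitted curve of increased nuclear translocation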; further: potency means the concentration at half of the fitted maximal effect); details: U2OS GR-GFP nuclear translocation, laser cytometry, 2 h
# Chain of Glucocorticoid receptor (Homo sapiens) (P04150 whole entry, looked up, the tested form may be a part): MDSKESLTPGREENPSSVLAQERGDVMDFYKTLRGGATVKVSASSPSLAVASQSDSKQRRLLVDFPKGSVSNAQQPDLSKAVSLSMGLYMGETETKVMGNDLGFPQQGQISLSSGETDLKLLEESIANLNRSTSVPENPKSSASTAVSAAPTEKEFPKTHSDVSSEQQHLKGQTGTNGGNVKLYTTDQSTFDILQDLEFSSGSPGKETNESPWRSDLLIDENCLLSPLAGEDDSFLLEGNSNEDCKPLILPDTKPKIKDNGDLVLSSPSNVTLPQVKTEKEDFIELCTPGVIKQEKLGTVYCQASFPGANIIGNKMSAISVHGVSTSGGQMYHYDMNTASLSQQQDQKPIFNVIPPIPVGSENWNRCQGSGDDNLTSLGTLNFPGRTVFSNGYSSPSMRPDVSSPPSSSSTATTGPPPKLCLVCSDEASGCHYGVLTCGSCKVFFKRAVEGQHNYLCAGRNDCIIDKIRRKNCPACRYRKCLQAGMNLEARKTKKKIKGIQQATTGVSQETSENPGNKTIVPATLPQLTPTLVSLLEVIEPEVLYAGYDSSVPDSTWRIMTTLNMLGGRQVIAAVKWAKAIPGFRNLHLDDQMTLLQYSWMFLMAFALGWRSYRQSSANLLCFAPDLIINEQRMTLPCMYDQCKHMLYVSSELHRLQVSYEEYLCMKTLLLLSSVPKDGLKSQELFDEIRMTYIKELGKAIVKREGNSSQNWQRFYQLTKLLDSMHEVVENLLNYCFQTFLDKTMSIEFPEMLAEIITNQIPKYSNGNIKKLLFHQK
# [6] = target: Glucocorticoid receptor (Homo sapiens) (UniProt P04150); experiment: GR-EFC Redistribution (AID 451; calls by dose curve; further: potency means the concentration at half of the fitted maximal effect); details: CHO-K1 GR-EFC translocation, beta-gal luminescence, 2 h
# How it was run: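 CHO-K1 cells expressing nuclear EA and GR-ED fragments of b-gal; compounds titrated up to 46 uM final, 2 h at 37 C. GR nuclear translocation read as complemented b-gal luminescence after 1 h RT detection.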
# [7] = target: Mitogen-activated protein kinase 10 (Mus musculus) (UniProt Q61831); experiment: JNK3 AlphaScreen Assay (AID 530; active means well fitted curve in either direction with a large enough effect, not every such curve was filed as active;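 further: kinase came from lysate of stimulated human HepG2 cells; signal reports phosphorylation of biotinylated GST-cJun 1-79 at Ser73 with 10 µM ATP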); details: JNK3 lysate, c-Jun phosphorylation; series mostly up to 57.1 µM
# How it was run: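 HepG2 lysate (IL-1b/TNFa pre-activated) + biotin-GST-cJun 1-79 + anti-pSer73 cJun; cpd titration, 15 min RT; ATP 10 uM start; Tris pH 7.6, MgCl2, DTT, vanadate; beads in EDTA buffer; AlphaScreen.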
# [8] = target: Ubiquitin carboxyl-terminal hydrolase 1 (Homo sapiens) (UniProt O94782); experiment: Inhibitors of USP1/UAF1: Pilot qHTS (AID 504865); details: purified USP1/UAF1, Ub-rhodamine cleavage fluorescence; series mostly up to 114 µM;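 further: rhodamine fluorescence freed from ubiquitin-rhodamine substrate followed over time; top concentration of the series differs between compounds; nearly all actives have a fitted effect of over 35% in size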
# Chain of Ubiquitin carboxyl-terminal hydrolase 1 (Homo sapiens) (O94782 whole entry, looked up): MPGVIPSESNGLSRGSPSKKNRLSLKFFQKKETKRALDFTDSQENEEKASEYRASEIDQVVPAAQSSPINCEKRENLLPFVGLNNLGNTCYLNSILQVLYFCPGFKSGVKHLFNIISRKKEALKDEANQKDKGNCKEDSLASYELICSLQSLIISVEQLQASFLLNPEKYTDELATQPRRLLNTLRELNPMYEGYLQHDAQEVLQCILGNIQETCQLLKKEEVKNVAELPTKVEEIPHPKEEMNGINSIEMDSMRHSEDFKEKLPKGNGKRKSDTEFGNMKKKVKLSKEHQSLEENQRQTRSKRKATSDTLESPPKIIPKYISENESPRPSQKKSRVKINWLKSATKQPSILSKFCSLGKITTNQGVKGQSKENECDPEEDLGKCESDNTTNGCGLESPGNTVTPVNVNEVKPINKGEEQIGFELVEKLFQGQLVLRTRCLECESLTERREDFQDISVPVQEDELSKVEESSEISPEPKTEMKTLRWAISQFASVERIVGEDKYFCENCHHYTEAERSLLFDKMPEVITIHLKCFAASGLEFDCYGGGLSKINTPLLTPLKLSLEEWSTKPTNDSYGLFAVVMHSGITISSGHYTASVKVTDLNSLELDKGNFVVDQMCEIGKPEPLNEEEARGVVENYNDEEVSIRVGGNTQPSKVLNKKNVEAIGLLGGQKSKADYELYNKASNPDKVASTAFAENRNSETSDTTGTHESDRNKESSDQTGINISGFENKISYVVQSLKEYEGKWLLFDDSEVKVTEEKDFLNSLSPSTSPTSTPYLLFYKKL
# How it was run: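 Enzyme-free wells gave the negative control, while test wells held 1nM USP1/UAF1 preincubated with compound for 15 min at room temperature. Ub-Rho at 150nM final started the reaction, and fluorescence at 480/540 nm was recorded kinetically.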
# [9] = target: 3',5'-cyclic-AMP phosphodiesterase 4B (Homo sapiens) (UniProt Q07343); experiment: qHTS Assay for Inhibitors of PDE-IV (AID 607; active means well fitted activation curve with a large enough effect in the main read-out, with a control signal flat, not every such curve was filed as active); details: HEK293 ACTOne CNG channel cells, membrane potential fluorescence; series mostly up to 22.9 µM
# Chain of 3',5'-cyclic-AMP phosphodiesterase 4B (Homo sapiens) (Q07343 whole entry, looked up): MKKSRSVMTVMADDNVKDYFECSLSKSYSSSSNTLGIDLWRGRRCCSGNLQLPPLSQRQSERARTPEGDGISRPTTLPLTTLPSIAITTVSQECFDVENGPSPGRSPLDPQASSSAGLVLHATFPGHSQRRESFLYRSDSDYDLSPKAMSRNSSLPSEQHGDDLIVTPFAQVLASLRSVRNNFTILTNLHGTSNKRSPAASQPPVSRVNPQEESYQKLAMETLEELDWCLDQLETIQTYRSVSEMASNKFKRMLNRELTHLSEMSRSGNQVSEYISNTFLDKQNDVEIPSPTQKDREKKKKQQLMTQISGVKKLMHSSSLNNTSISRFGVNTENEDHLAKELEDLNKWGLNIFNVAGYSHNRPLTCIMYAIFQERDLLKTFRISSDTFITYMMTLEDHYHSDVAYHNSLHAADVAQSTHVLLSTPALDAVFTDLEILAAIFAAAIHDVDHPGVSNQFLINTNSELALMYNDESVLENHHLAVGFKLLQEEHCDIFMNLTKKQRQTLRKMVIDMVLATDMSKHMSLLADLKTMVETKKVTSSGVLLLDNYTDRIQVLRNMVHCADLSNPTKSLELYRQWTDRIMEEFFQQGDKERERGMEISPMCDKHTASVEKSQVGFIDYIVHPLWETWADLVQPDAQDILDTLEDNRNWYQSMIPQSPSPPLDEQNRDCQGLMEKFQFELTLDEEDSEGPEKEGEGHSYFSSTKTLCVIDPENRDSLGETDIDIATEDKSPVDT
# How it was run: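 ACTOne HEK293 cells carry a modified cAMP-gated CNG channel and express endogenous PDE4; plated 1000 cells/well, compounds up to 22.9 uM final. Membrane-potential dye fluorescence (ex 535/em 590) was read; parental cells received 10 uM forskolin + 100 uM RO 20-1724.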
# [10] = target: Cytochrome P450 2C19 (Homo sapiens) (UniProt P33261); experiment: qHTS Assay for Inhibitors and Substrates of Cytochrome P450 2C19 (AID 899); details: recombinant CYP2C19, luciferin-H EGE luminescence; series mostly up to 57.1 µM; further: potency means the concentration at half of the fitted maximal effect; nearly all actives have a fitted effect of over 60% in size
# Chain of Cytochrome P450 2C19 (Homo sapiens) (P33261 whole entry, looked up): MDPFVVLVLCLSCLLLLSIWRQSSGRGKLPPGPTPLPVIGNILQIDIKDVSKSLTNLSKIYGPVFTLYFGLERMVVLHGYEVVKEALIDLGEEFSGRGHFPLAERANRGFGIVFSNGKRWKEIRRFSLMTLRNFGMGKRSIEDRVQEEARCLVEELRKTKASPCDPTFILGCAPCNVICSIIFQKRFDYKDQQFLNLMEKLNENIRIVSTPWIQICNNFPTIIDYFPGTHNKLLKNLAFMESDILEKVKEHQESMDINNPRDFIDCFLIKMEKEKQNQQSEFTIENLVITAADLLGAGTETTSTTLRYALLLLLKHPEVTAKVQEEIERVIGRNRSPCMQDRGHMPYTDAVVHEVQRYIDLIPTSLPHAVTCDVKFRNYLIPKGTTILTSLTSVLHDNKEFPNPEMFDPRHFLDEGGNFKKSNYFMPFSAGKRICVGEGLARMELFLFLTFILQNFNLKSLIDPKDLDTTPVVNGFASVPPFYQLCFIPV
# How it was run: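 5 nM human CYP2C19 with 10uM Luciferin-H EGE (at KM) in 50mM KPO4, compound preincubated 10 min at 37C, then NADPH regeneration for 60 min at 37C. Luciferin read by luminescence after detection reagent; normalized to 57uM ketoconazole as full inhibition.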
# [11] = target: Cytochrome P450 3A4 (Homo sapiens) (UniProt P08684); experiment: qHTS Assay for Activators of Cytochrome P450 3A4 (AID 885); details: recombinant CYP3A4, Luciferin-PPXE luminescence, 60 min; series mostly up to 57.1 µM; further: nearly all actives have a fitted effect of over 65% in size
# Chain of Cytochrome P450 3A4 (Homo sapiens) (P08684 whole entry, looked up): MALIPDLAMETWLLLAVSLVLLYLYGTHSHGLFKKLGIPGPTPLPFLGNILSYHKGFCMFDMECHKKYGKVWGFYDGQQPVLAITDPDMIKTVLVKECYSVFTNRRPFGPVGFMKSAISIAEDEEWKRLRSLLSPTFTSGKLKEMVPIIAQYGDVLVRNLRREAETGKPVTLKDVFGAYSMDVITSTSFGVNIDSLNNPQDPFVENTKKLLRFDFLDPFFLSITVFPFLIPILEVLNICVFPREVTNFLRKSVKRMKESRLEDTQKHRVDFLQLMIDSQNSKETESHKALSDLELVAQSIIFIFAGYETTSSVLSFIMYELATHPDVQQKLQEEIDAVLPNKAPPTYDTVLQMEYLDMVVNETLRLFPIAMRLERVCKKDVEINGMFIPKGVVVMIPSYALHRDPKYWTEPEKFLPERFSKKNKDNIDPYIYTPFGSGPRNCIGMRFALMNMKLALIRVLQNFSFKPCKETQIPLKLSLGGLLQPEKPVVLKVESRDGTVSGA
# How it was run: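 CYP3A4 activity: Luciferin-PPXE O-dealkylation, 25uM substrate, 200mM KPO4, RT throughout. Read-out is luciferase luminescence; higher values reflect activation.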
# [12] = target: Cytochrome P450 2C9 (Homo sapiens) (UniProt P11712); experiment: qHTS Assay for Inhibitors and Substrates of Cytochrome P450 2C9 (AID 883); details: recombinant CYP2C9, luciferin-H luminescence, 60 min; series mostly up to 57.1 µM; further: potency means the concentration at half of the fitted maximal effect; nearly all actives have a fitted effect of over 60% in size
# Chain of Cytochrome P450 2C9 (Homo sapiens) (P11712 whole entry, looked up): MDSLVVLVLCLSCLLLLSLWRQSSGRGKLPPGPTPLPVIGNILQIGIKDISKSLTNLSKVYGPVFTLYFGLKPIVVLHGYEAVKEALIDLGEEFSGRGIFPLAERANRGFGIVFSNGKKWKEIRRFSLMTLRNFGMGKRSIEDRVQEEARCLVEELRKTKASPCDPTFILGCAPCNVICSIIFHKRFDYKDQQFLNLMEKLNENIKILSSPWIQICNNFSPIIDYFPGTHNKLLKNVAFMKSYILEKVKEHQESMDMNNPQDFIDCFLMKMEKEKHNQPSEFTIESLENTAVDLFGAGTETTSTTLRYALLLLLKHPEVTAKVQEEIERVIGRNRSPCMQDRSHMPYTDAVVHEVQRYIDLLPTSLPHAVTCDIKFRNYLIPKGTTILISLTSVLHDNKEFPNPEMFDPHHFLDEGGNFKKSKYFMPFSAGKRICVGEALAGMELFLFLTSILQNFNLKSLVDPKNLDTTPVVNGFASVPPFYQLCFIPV
# How it was run: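 Human CYP2C9 (10nM) with Luciferin-H at 100uM (its KM) in 25mM KPO4; compound preincubated 10 min at 37C, then NADPH regeneration for 60 min at 37C. Luciferin read by luminescence after detection reagent; normalized to 57uM sulphaphenazole as full inhibition.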
# [13] = measured here: cell count channel max response
# [14] = measured here: lipid channel max response
SMILES,"activity change, negative = inhibition [1]","max response [1, 13]","max response [1, 14]",Potency [2],Potency [3],Potency [4],Potency [5],Potency [6],Potency [7],Potency [8],Potency [9],Potency [10],Potency [11],Potency [12]
C[C@H](CCC(=O)O)[C@H]1CC[C@H]2[C@H]3C(CC[C@]12C)[C@@]1(C)CC[C@@H](O)C[C@H]1C[C@H]3O (stereo not given in full),-7.53% (inactive),14.2%,5.28%,inactive,inactive,inactive,–,–,–,–,–,–,–,–
CC(=O)O[C@H]1C[C@H]2CC[C@@H]3[C@H]4C[C@@H]([N+]5(C)CCCCC5)[C@@H](OC(C)=O)[C@]4(C)CC[C@@H]3[C@@]2(C)C[C@@H]1[N+]1(C)CCCCC1,-5.08% (inactive),-19.7%,-24.4%,inactive,inactive,inactive,> 46 µM (inactive),> 46 µM (inactive),inactive,–,–,–,–,–
CC(C)=CCC/C(C)=C/CC/C(C)=C/CC/C(C)=C/CO,7.37% (inactive),9.56%,21.5%,–,inactive,inactive,–,–,–,inactive,–,–,–,–
N[C@]1(C(=O)O)CCc2cc(P(=O)(O)O)ccc21,-2.38% (inactive),-7.84%,-8.48%,inactive,inactive,inactive,> 46 µM (inactive),> 46 µM (inactive),–,inactive,–,–,–,–
CC1(C)CO[C@H](CC(=O)O)CN1,-3% (inactive),-8.35%,-12.8%,inactive,inactive,inactive,> 46 µM (inactive),> 46 µM (inactive),–,–,inactive,5.01 µM (active),–,–
O=C1CC[C@H](C(=O)O)N1,–,–,–,–,inactive,inactive,–,–,–,–,–,–,–,–
Nc1nc2c(nc(Br)n2[C@@H]2O[C@H]3COP(=O)(O)O[C@H]3[C@@H]2O)c(=O)[nH]1,-3.52% (inactive),-4.09%,-7.98%,inactive,inactive,inactive,> 46 µM (inactive),> 46 µM (inactive),–,–,–,–,–,–
N[C@@H](CCCP(=O)(O)O)C(=O)O,-1.39% (inactive),15.6%,17.3%,inactive,inactive,inactive,> 46 µM (inactive),> 46 µM (inactive),inactive,–,inactive,–,–,–
Cc1nccn1CC1CCC2C(C1=O)c1ccccc1N2C (stereo not given),–,–,–,–,inactive,inactive,–,–,–,–,–,–,–,–
CC(=O)O[C@H](CC(=O)O)C[N+](C)(C)C,5.24% (inactive),15%,18.1%,inactive,inactive,inactive,> 46 µM (inactive),> 46 µM (inactive),–,inactive,–,–,–,–
C[C@@H](CC(=O)O)[C@@H](N)C(=O)O,-3.19% (inactive),-10.3%,-14.3%,inactive,inactive,inactive,> 46 µM (inactive),> 46 µM (inactive),inactive,–,inactive,–,–,–
CCN(CC)CC1CCN(c2ncc3ncnc(Nc4ccc(F)c(Cl)c4)c3n2)CC1,–,–,–,–,inactive,inactive,–,–,–,–,–,–,–,–
O=C(O)CCC/C=C\C[C@@H]1CO[C@H](C(F)(F)F)O[C@@H]1c1ccccc1O,0.11% (inactive),-8.58%,-8.44%,inactive,inactive,inactive,> 46 µM (inactive),> 46 µM (inactive),inactive,inactive,–,–,inactive,–
CCCCCC(=O)O[C@H](CC(=O)O)C[N+](C)(C)C,1.82% (inactive),0.652%,2.66%,inactive,inactive,inactive,–,> 46 µM (inactive),inactive,–,–,–,–,–
CC(=O)OCCNC(=O)c1cccnc1,8.28% (inactive),15.6%,27.8%,inactive,inactive,inactive,> 46 µM (inactive),> 46 µM (inactive),inactive,inactive,–,–,inactive,–
C[N+](C)(CCCCCC[N+](C)(C)CCCN1C(=O)c2ccccc2C1=O)CCCN1C(=O)c2ccccc2C1=O,-4.59% (inactive),-18.6%,-20.9%,inactive,inactive,inactive,–,> 46 µM (inactive),inactive,inactive,–,–,–,–
CC(C)C[C@H](NC(=O)N1CCCCCC1)C(=O)N[C@H](Cc1cn(C)c2ccccc12)C(=O)N[C@H](Cc1ccccn1)C(=O)O,-4.14% (inactive),14.7%,9.02%,inactive,inactive,inactive,> 46 µM (inactive),> 46 µM (inactive),–,inactive,inactive,–,inactive,–
CCCN=C(N)NCCC[C@H](N)C(=O)O,-1.86% (inactive),-18.5%,-20.5%,inactive,inactive,inactive,> 46 µM (inactive),> 46 µM (inactive),inactive,inactive,–,2 µM (active),–,3.98 µM (active)
NC1(C(=O)O)C[C@@H](C(=O)O)[C@H](C(=O)O)C1,7.04% (inactive) and 6.44% (inactive),8.99% and 4.7%,18.3% and 11.3%,inactive,inactive,inactive,> 46 µM (inactive),> 46 µM (inactive),inactive,–,inactive,7.94 µM (active),–,–
CSc1nc(N)c2ncn([C@H]3O[C@H](COP(=O)(O)OP(=O)(O)O)[C@@H](O)[C@@H]3O)c2n1,8.63% (inactive),13.1%,26.1%,inactive,inactive,inactive,–,> 46 µM (inactive),inactive,inactive,–,–,–,–
